# From PubChem
# In the library only some 2.2% were active in any assay of this set; here they are far more common.
# Nrf2 activator: activators of Nrf2 (ARE) signaling; Potency, µM (top dose mostly 46.1 µM), without a hit: at the top dose activation, usual class: activators; 410,000 compounds, 0.31% hits; AREc32 ARE-luciferase reporter (MCF7-derived line), luminescence, 24 h; also: % of control where 0% means no effect; nearly all actives have a fitted effect of over 65% in size
#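 Cells of the AREc32 ARE-luciferase line are plated in OPTI-MEM containing 5% FBS and left overnight at 37 deg C. Compounds are pinned in, incubation continues 24 hr, and firefly luciferase signal is then measured.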
# Pin1 inh: human Pin1 inhibition; Q13526; AID 504891; Pin1 FP peptide displacement, HiFluor488, 10 min; 390,000 compounds, 0.009% hits; Potency, µM (doses to about 115 µM), without a hit: at the highest dose activity, negative = inhibition, usual class: inhibitors; active = well fitted inhibition curve with a large enough effect in the polarisation, with a control signal flat, not every such curve was filed as active; inconclusive = small, poorly fitted or top-dose-only effect, or effect the other way, or a change in a side signal; inactive = no such curve, though single readings can be large or run the other way; the % refers to the polarisation; also: % is scaled to controls: 0 for no effect and ±100 for the full control effect
# Target sequence (Q13526 whole entry, looked up): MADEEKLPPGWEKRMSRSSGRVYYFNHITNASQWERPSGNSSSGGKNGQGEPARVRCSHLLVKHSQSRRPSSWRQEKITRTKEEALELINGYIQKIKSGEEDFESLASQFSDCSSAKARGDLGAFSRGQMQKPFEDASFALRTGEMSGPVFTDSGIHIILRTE
# Nrf2 inh: Nrf2 pathway inhibition; A549 ARE-Fluc reporter, luciferase luminescence, 18-24 h; Potency, µM (series often up to 46 µM), without a hit: at the highest dose activity change, negative = inhibition, hits mostly inhibitors; 360,000 compounds, 2.1% hits; AID 504444; also: % is scaled to controls: 0 for no effect and ±100 for the full control effect; nearly all actives have a fitted effect of over 60% in size
#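 Two sequential reads on A549 ARE_Fluc cells exposed to compound for 18-24 h: a CellTiter-Fluor fluorescence read for viability, then a luciferase luminescence read for Nrf2/ARE activity.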
# A549 viability: counter-screen for Nrf2 inhibitors: cytotoxicity in A549 cells; A549 ARE-Fluc cells, CellTiter-Fluor viability, 18-24 h; Potency, µM (titrated, usually from 46 µM), without a hit: at the top dose activity change, negative = cytotoxicity, hits mostly inhibitors; 390,000 compounds, 0.16% hits; AID 504648; also: % is scaled to controls: 0 for no effect and ±100 for the full control effect
#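 Cytotoxicity counterscreen: CellTiter-Fluor fluorescence was measured in A549 ARE_Fluc cells after 18-24 h of compound exposure in a concentration series. The subsequent BugLite luminescent read reports ARE-luciferase activity.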
# Starred values were filed as active, the others as inactive; u = inconclusive; x = no result given. Unless noted, calls follow the shape of the dose curve; as a rule, active = well fitted curve in the direction sought with a large enough effect; inconclusive = small, poorly fitted or top-dose-only effect, or another doubt; inactive = no such curve, though single readings can be large; an effect the other way counts as inactive or inconclusive. Potency is read from the fitted curve at half-maximal effect.
SMILES,Nrf2 activator,Pin1 inh,Nrf2 inh,A549 viability
O=C1CCCC2=C1C1(CCOCC1)N=C(Nc1nc3ccccc3o1)N2,x,-20%,u,1%
Clc1ccsc1-c1ccc2ccccc2n1,10µM*,1%,u,-3%
CCn1cc(C(=O)N2CCN(c3cc(Cl)ccc3C)CC2)c(=O)c2cc(S(=O)(=O)N3CCOCC3)ccc21,-1%,-2%,21µM*,-12%
CN1CCN(C2=C(Cl)C(=O)c3ccccc3C2=O)CC1,-3%,67µM*,u,u
Cc1ccc(Nc2nc(NCc3ccco3)nc3nccnc23)cc1C,x,u,14%,8%
CN(C)c1ccc(C=c2c3ccccc3n3c2cc(-c2ccc(Cl)cc2)[n+]3C)cc1,26%,u,u,u
N#Cc1c(N)nc(SCc2ccccc2)c(C#N)c1-c1ccco1,3%,37%,12µM*,u
COc1ccccc1-c1nn2c(-c3cc(-c4ccccc4)n[nH]3)nnc2s1,x,33%,-15%,3%
O=C(OCC#CCSc1nnc(-c2cccc3ccccc23)o1)c1ccccc1F,x,-2%,9%,-2%
COc1ccc(C2Nc3ccccc3C(=O)N2CCO)cc1COc1ccc(NC(C)=O)cc1 (stereo not drawn),x,-3%,-11%,-9%
CC[N+]1=C(C)C(C)(C)c2cc(C)ccc21,-1%,u,10µM*,-18%
O=C(N/N=C/c1cccn1-c1ccc([N+](=O)[O-])cc1)c1cccnc1,-1%,-8%,18µM*,u
COc1ccc(NC(=O)Cn2c3ncccc3c(=O)n2-c2ccc(C)c(C)c2)c(OC)c1,3%,-1%,18%,14%
O=S(=O)(c1ccccc1)N1CCN(c2nccc(-c3cccs3)n2)CC1,x,38%,-10%,4%
CC(=O)Nc1ccc(S(=O)(=O)N2CCCN(S(=O)(=O)c3ccc4c(c3)OCCO4)CC2)cc1,x,2%,u,-10%
O=C(CN1C(=O)CC(c2ccco2)Sc2ccccc21)Nc1cccc(C(F)(F)F)c1 (stereo not drawn),0%,u,u,-25%
O=[S+]([O-])(c1ccc2c(c1)OCCO2)N1CCN([S+](=O)([O-])c2ccc(F)cc2Br)CC1,x,-1%,-11%,4%
O=C(Nc1ccc(F)c(S(=O)(=O)N2CCOCC2)c1)C1CCCCC1,2%,3%,-13%,-5%
COc1cccc(-n2nnc(S(=O)(=O)c3ccc(C)cc3)c2N)c1,0%,1%,5%,13%
CN(CCc1ccccc1)C(=O)c1ccc(NC(=O)Cc2ccc(NC(=O)C3CCN(C(=O)CCc4ccccc4)CC3)cc2)cc1,1%,u,9.2µM*,-6%
CC(=O)N1c2ccc(S(=O)(=O)N3CCC(C(=O)Nc4ccc(C)cn4)CC3)cc2CC1C (stereo not drawn),0%,-15%,15µM*,-10%
Cc1ccc(S(=O)(=O)N2CCN(C(=O)c3cc(S(=O)(=O)N4CCOCC4)ccc3Cl)CC2)c(C)c1,0%,8%,21µM*,-4%
COc1ccc(S(=O)(=O)Nc2ccc3c(c2)OCO3)cc1OC,0%,1%,3%,1%
Cc1noc(C)c1COC(=O)c1ccccc1Oc1ccccc1,0%,-5%,-10%,10%
Cc1ccc(S(=O)(=O)N2CCN(c3nc(-c4ccc(F)cc4)nc4cc(Cl)ccc34)CC2)cc1,x,-6%,14%,-2%
SMILES,Nrf2 activator,Pin1 inh,Nrf2 inh,A549 viability
CCOC(=O)c1ccc(N2C(=O)c3[nH]nc(-c4ccccc4)c3C2c2ccc(CC)cc2)cc1 (stereo not drawn),-1%,17%,18µM*,u
COc1ccccc1NC(=O)c1sc(Cl)nc1C,11µM*,-3%,6%,-3%
CCC(C)C(=O)Nc1nc(C)c(-c2csc(Nc3cc(Cl)ccc3OC)n2)s1 (stereo not drawn),0%,40%,8.2µM*,-4%
O=S(=O)(c1ccccc1)c1nnn2c1nc(NC1CCN(Cc3ccccc3)CC1)c1cc(Cl)ccc12,-1%,34%,6.5µM*,u
CC(C)(C)OC(=O)N[C@@H](Cc1ccccc1)c1nnc(SCC(=O)c2ccc(Cl)cc2)o1,0%,6%,26µM*,-18%
O=C1c2ccccc2C(=O)N1c1cccc(=O)[nH]1,x,1%,-15%,-7%
Cn1cc(S(=O)(=O)N2CCCCC2)cc1C(=O)Nc1cccc(C#N)c1,-1%,2%,x,-3%
COc1cccc(N2CCN(C(=O)CCc3c(C)nc4c(c3C)c(=O)n(C)c(=O)n4C)CC2)c1,0%,3%,4%,-3%
